Assay results: the supplement of paper PMC10037445
The full ranking holds about 2,900 compounds; the median of “NF-kB SEAP reporter activity, fold change vs agonist alone” is about 0.99, and the highest 2% start at about 2.6. This excerpt belongs to a sample that is enriched for the highest values.

How the values were obtained:
RAW-Dual [1] = test: NF-kB SEAP reporter activity, fold change vs agonist alone; cytotoxicity flag (confluency mask): not cytotoxic; higher = enhanced NF-kB activity
In short: (§1)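 Library stock was pin-tooled at 50 nL into 384-well plates of RAW-Dual macrophages (50,000 cells/well, DMEM), followed 1 h later by a PRR agonist, and the cells were kept at 37 °C, 5% CO2. Supernatant collected after 20 hours was read for IRF by QuantiLuc luminescence and for NF-κB by QuantiBlue absorbance at 620 nm. Reporter activity is fold change over agonist-alone wells, and a well counted as cytotoxic when its IncuCyte confluency was below 70% of agonist controls in both mask sets.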

RAW-Dual [2] = test: NF-kB SEAP reporter activity, fold change vs agonist alone; higher = enhanced NF-kB activity; conditions: library stock concentration (final ~1000-fold dilution): 10 mM
In short: as §1

RAW-Dual [3] = test: NF-kB SEAP reporter activity, fold change vs agonist alone; cytotoxicity flag (confluency mask): cytotoxic (confluency <70% of control); higher = enhanced NF-kB activity
In short: as §1

[4] = agonist: ODN 1826 (TLR9) 0.5 ug/mL
[5] = agonist: Pam2CSK4 (TLR2/6) 0.1 ug/mL
[6] = agonist: Pam3CSK4 (TLR2/1) 0.1 ug/mL
[7] = cytotoxicity flag (confluency mask): not cytotoxic, agonist: MPLA (TLR4) […]
[8] = cytotoxicity flag (confluency mask): not cytotoxic, agonist: Imiquimod (TLR7) […]

## CC(=O)OC12COC1CC(O)C1(C)C(=O)C(O)C3=C(C)C(OC(=O)C(O)C(NC(=O)OC(C)(C)C)c4ccccc4)CC(O)(C(OC(=O)c4ccccc4)C21)C3(C)C.O.O.O (stereo unspecified) (library stock concentration (final ~1000-fold dilution): 10 mM)
RAW-Dual [1]; agonist: LPS (TLR4) 0.1 ug/mL
  NF-kB SEAP reporter activity: 1.26
RAW-Dual [1]; [4]
  NF-kB SEAP reporter activity: 0.91
RAW-Dual [1]; [5]
  NF-kB SEAP reporter activity: 0.697
RAW-Dual [1]; [6]
  NF-kB SEAP reporter activity: 0.713

## CC1OC(OC2C(O)C(OCCc3ccc(O)c(O)c3)OC(CO)C2OC(=O)/C=C/c2ccc(O)c(O)c2)C(O)C(O)C1O (stereo unspecified) (library stock concentration (final ~1000-fold dilution): 10 mM)
RAW-Dual [1]; agonist: LPS (TLR4) 0.1 ug/mL
  NF-kB SEAP reporter activity: 1.21
RAW-Dual [1]; [4]
  NF-kB SEAP reporter activity: 1.05
RAW-Dual [1]; [5]
  NF-kB SEAP reporter activity: 1.03
RAW-Dual [1]; [6]
  NF-kB SEAP reporter activity: 1.11

## CC1OC(OC2C(O)C(OCCc3ccc(O)c(O)c3)OC(CO)C2OC(=O)/C=C/c2ccc(O)c(O)c2)C(O)C(O)C1O (stereo unspecified)
RAW-Dual [2]; [7]
  NF-kB SEAP reporter activity: 1.02

## CN1CCCN=C1/C=C/c1cccc(O)c1.O=C(O)c1cc2ccccc2c(Cc2c(O)c(C(=O)O)cc3ccccc23)c1O
RAW-Dual [2]; [8]
  NF-kB SEAP reporter activity: 0.944
RAW-Dual [2]; [7]
  NF-kB SEAP reporter activity: 1.12

## CN1CCCN=C1/C=C/c1cccc(O)c1.O=C(O)c1cc2ccccc2c(Cc2c(O)c(C(=O)O)cc3ccccc23)c1O (library stock concentration (final ~1000-fold dilution): 10 mM)
RAW-Dual [1]; agonist: LPS (TLR4) 0.1 ug/mL
  NF-kB SEAP reporter activity: 0.973
RAW-Dual [1]; [4]
  NF-kB SEAP reporter activity: 0.993
RAW-Dual [1]; [5]
  NF-kB SEAP reporter activity: 1.01
RAW-Dual [1]; [6]
  NF-kB SEAP reporter activity: 0.594

## CC(C)N1CCN(Cc2cnc(-c3cc(-c4cccc5[nH]ccc45)cc4[nH]ncc34)o2)CC1 (library stock concentration (final ~1000-fold dilution): 10 mM)
RAW-Dual [1]; agonist: LPS (TLR4) 0.1 ug/mL
  NF-kB SEAP reporter activity: 4.66
RAW-Dual [1]; [4]
  NF-kB SEAP reporter activity: 0.196
RAW-Dual [1]; [5]
  NF-kB SEAP reporter activity: 0.982
RAW-Dual [1]; [6]
  NF-kB SEAP reporter activity: 1.86

## CC(C)N1CCN(Cc2cnc(-c3cc(-c4cccc5[nH]ccc45)cc4[nH]ncc34)o2)CC1
RAW-Dual [2]; [8]
  NF-kB SEAP reporter activity: 0.519
RAW-Dual [2]; [7]
  NF-kB SEAP reporter activity: 1.83

## C[N+]1(C)CCC[C@H]1C(=O)O (library stock concentration (final ~1000-fold dilution): 10 mM)
RAW-Dual [1]; agonist: LPS (TLR4) 0.1 ug/mL
  NF-kB SEAP reporter activity: 1.08
RAW-Dual [1]; [4]
  NF-kB SEAP reporter activity: 1.08
RAW-Dual [1]; [5]
  NF-kB SEAP reporter activity: 1.16
RAW-Dual [1]; [6]
  NF-kB SEAP reporter activity: 1.08

## C[N+]1(C)CCC[C@H]1C(=O)O
RAW-Dual [2]; [8]
  NF-kB SEAP reporter activity: 0.952
RAW-Dual [2]; [7]
  NF-kB SEAP reporter activity: 0.985

## CCCC(NC(=O)/C(C#N)=C/c1cccc(Br)n1)c1ccccc1 (stereo unspecified)
RAW-Dual [2]; [8]
  NF-kB SEAP reporter activity: 0.971
RAW-Dual [2]; [7]
  NF-kB SEAP reporter activity: 0.962

## CCCC(NC(=O)/C(C#N)=C/c1cccc(Br)n1)c1ccccc1 (stereo unspecified) (library stock concentration (final ~1000-fold dilution): 10 mM)
RAW-Dual [1]; agonist: LPS (TLR4) 0.1 ug/mL
  NF-kB SEAP reporter activity: 0.416
RAW-Dual [1]; [4]
  NF-kB SEAP reporter activity: 0.925
RAW-Dual [1]; [5]
  NF-kB SEAP reporter activity: 0.387
RAW-Dual [1]; [6]
  NF-kB SEAP reporter activity: 0.838

## Cc1[nH]c2ccccc2c1CCNCc1ccc(/C=C/C(=O)NO)cc1 (library stock concentration (final ~1000-fold dilution): 10 mM)
RAW-Dual [3]; agonist: LPS (TLR4) 0.1 ug/mL
  NF-kB SEAP reporter activity: 4.6
RAW-Dual [3]; [4]
  NF-kB SEAP reporter activity: 0.219
RAW-Dual [3]; [5]
  NF-kB SEAP reporter activity: 0.886
RAW-Dual [3]; [6]
  NF-kB SEAP reporter activity: 1.47

## Cc1[nH]c2ccccc2c1C1=C(NCCc2ccc(F)cc2)C(=O)N(C)C1=O (library stock concentration (final ~1000-fold dilution): 10 mM)
RAW-Dual [1]; agonist: LPS (TLR4) 0.1 ug/mL
  NF-kB SEAP reporter activity: 1.23
RAW-Dual [1]; [4]
  NF-kB SEAP reporter activity: 0.588
RAW-Dual [1]; [5]
  NF-kB SEAP reporter activity: 0.531
RAW-Dual [1]; [6]
  NF-kB SEAP reporter activity: 0.337

## Cc1[nH]c2ccccc2c1CCNCc1ccc(/C=C/C(=O)NO)cc1
RAW-Dual [2]; cytotoxicity flag (confluency mask): cytotoxic (confluency <70% of control), agonist: Imiquimod (TLR7) […]
  NF-kB SEAP reporter activity: 2.51
RAW-Dual [2]; cytotoxicity flag (confluency mask): cytotoxic (confluency <70% of control), agonist: MPLA (TLR4) […]
  NF-kB SEAP reporter activity: 2.63

## Cc1[nH]c2ccccc2c1CCNC(=O)c1cccs1
RAW-Dual [2]; [8]
  NF-kB SEAP reporter activity: 1.06
RAW-Dual [2]; [7]
  NF-kB SEAP reporter activity: 1.11

## Cc1[nH]c2ccccc2c1C1=C(NCCc2ccc(F)cc2)C(=O)N(C)C1=O
RAW-Dual [2]; [8]
  NF-kB SEAP reporter activity: 1.01
RAW-Dual [2]; [7]
  NF-kB SEAP reporter activity: 1.28

## Cc1[nH]c2ccccc2c1CCNC(=O)c1cccs1 (library stock concentration (final ~1000-fold dilution): 10 mM)
RAW-Dual [1]; agonist: LPS (TLR4) 0.1 ug/mL
  NF-kB SEAP reporter activity: 1
RAW-Dual [1]; [4]
  NF-kB SEAP reporter activity: 1.06
RAW-Dual [1]; [5]
  NF-kB SEAP reporter activity: 1.12
RAW-Dual [1]; [6]
  NF-kB SEAP reporter activity: 0.991
